# Laboratory results reported in PubChem BioAssay (NCI).
# The panel holds about 83,000 compounds, 20% with a hit somewhere; the sample as a whole holds those more often.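 In brief: 96-well plates, 48 h treatment, single concentration, percent growth endpoint.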 Values without a mark were called inactive. Calls of active or inactive are those of the source. The calls were made as follows: active = growth percent below 10; inactive = the rest.
# How the values were obtained:
# Assay in all cases: NCI-60 one-dose screen, 48 h (100 = growth as untreated, 0 = no growth, -100 = all killed)
# SK-MEL-2 melanoma = conditions: 10 µM unless noted
# EKVX NSCLC = conditions: 10 µM unless noted
# SN12C renal = conditions: 10 µM unless noted
# UO-31 renal = conditions: 10 µM unless noted
# TK-10 renal = conditions: 10 µM unless noted
# ACHN renal = conditions: 10 µM unless noted
# CAKI-1 renal = conditions: 10 µM unless noted
# A498 renal = conditions: 10 µM unless noted
# CCRF-CEM leukemia = conditions: 10 µM unless noted
# MOLT-4 leukemia = conditions: 10 µM unless noted
# SR leukemia = conditions: 10 µM unless noted
# RPMI-8226 leukemia = conditions: 10 µM unless noted
# OVCAR-8 ovarian = conditions: 10 µM unless noted
# OVCAR-5 ovarian = conditions: 10 µM unless noted
# OVCAR-4 ovarian = conditions: 10 µM
# SK-OV-3 ovarian = conditions: 10 µM unless noted
# IGROV1 ovarian = conditions: 10 µM unless noted
# OVCAR-3 ovarian = conditions: 10 µM unless noted
# HS 578T breast = conditions: 10 µM unless noted
# NCI/ADR-RES ovarian = conditions: 10 µM unless noted
Compound,growth (SK-MEL-2 melanoma),growth (EKVX NSCLC),growth (SN12C renal),growth (UO-31 renal),growth (TK-10 renal),growth (ACHN renal),growth (CAKI-1 renal),growth (A498 renal),growth (CCRF-CEM leukemia),growth (MOLT-4 leukemia),growth (SR leukemia),growth (RPMI-8226 leukemia),growth (OVCAR-8 ovarian),growth (OVCAR-5 ovarian),growth (OVCAR-4 ovarian),growth (SK-OV-3 ovarian),growth (IGROV1 ovarian),growth (OVCAR-3 ovarian),growth (HS 578T breast),growth (NCI/ADR-RES ovarian)
O=C1COCCN1c1ccc(NCc2cn(Cc3cccc4ccccc34)c3ccccc23)cc1,93.4%,96.6%,92.6%,58%,44.4%,91.4%,7.53% (active),-39.1% (active),96.9%,92%,74.5%,82.1%,83.4%,41.7%,69.8%,62%,27.2%,87.9%,84.3%,78.2%
Cn1cc(-c2noc(-c3cn(C)c4ncc(F)cc34)n2)c2ccccc21,93.8%,34.3%,33.6%,61.7%,38.9%,66.3%,47.1%,62.9%,78%,77.4%,69.1%,78.2%,40%,75.1%,-29.4% (active),7.74% (active),45%,32.5%,30.9%,58.2%
O=C(CSc1nc2ccc([N+](=O)[O-])cc2[nH]1)Nc1ccc(F)c(Cl)c1,-7.66% (active),11.1%,3.12% (active),3.59% (active),25.1%,16.9%,9.26% (active),-13.1% (active),19%,5.63% (active),5.97% (active),-22.3% (active),15.5%,50.9%,2.64% (active),21.4%,36.1%,16.5%,20.3%,22.4%
OC(c1ccc(Cl)cc1)(c1ccc(Cl)cc1)C(O)(c1ccc(Cl)cc1)c1ccc(Cl)cc1,68.4%,49%,29.8%,25.7%,29.1%,61.8%,46.8%,64.4%,32.8%,22.7%,25.9%,30.8%,56.8%,71.7%,44.8%,35.9%,19.6%,40.7%,68.6%,48.5%
C#CCOc1ccc(C2=NN(CC3CC3)C3N=C(Cl)c4ncn(CC5CC5)c4N23)cc1OCC#C (stereo not given),82.7%,80.1%,82.2%,46.9%,76%,62%,43.7%,50.9%,64.3%,61%,65.7%,73.7%,71.6%,96.6%,71.3%,73.8%,67.8%,90.4%,79.4%,85.3%
CCOC(=O)CC(c1ccccc1)C(C#N)c1ccccc1 (stereo not given),106%,87.5%,109%,84%,101%,103%,87.1%,91.3%,98.9%,88.8%,97.3%,91.3%,99.2%,110%,98.7%,95.1%,108%,98.9%,89.4%,109%
CC(C)c1ccc(C(=O)Nc2nc3ccc(O)cc3s2)cc1,78%,37.4%,39.4%,22.1%,70.3%,21.3%,-5.74% (active),38%,29.2%,13.5%,17.1%,28.9%,40.6%,40.6%,33.9%,89.2%,49.1%,54.1%,72.3%,25.7%
COc1cc2c(c(OC)c1)C1c3cc(OC)ccc3NC(=O)N1CC2 (stereo not given),45.5%,91.9%,88.5%,78.5%,82.5%,100%,77.8%,74.7%,88.2%,72.9%,24%,81.9%,95.1%,93.7%,96.2%,93.1%,80.2%,81.9%,90.2%,51.5%
Cc1ccc(-c2cc(O)c(-c3ccc(C)cc3C)cc2O)c(C)c1,91.8%,56.6%,68.9%,64.5%,79.1%,73.2%,39.7%,94.3%,39.5%,31.7%,7.1% (active),37.2%,47.7%,96.9%,41.2%,82.7%,86.9%,67.8%,87.9%,52.2%
CN(Cc1cccc(C(F)(F)F)c1)C(=O)[C@@H](CC(=O)N1CCC(N2CCCCC2)CC1)N1C(=O)[C@@H](N2C(=O)OC[C@@H]2c2ccccc2)[C@H]1/C=C/c1ccccc1,100%,89.9%,82.6%,83.4%,93.6%,100%,91.9%,63%,90.6%,58.3%,54.3%,66.9%,93.2%,104%,74.2%,86.2%,89.6%,92.9%,61%,99.2%
O=c1[nH]cnc2c1ccn2C1OC(CO)C(O)C1O (stereo not given),21.2%,79%,63.1%,37.9%,52.7%,27.8%,37.2%,57.5%,64.1%,53.6%,58.1%,58%,31.4%,76.6%,24.5%,39.3%,48.7%,64.7%,74.6%,31.1%
O=C(CCCCCCSc1nc(-c2ccc(Cl)cc2)cc(-c2ccc(Cl)cc2)n1)NO,92.7%,50.9%,26.1%,8.29% (active),30.7%,15.5%,13.4%,81.8%,5.2% (active),11.4%,5.47% (active),34.9%,20.5%,39.4%,35.9%,17.4%,27.6%,22.9%,69.5%,3.91% (active)
CCCCCn1sc(=O)n(Cc2ccc(CNC(=O)OCc3ccc4cccc(O)c4n3)cc2)c1=O,39.3%,28.7%,-79.7% (active),-100% (active),-54% (active),-100% (active),-74.9% (active),4.89% (active),7.05% (active),1.87% (active),4.06% (active),-14.6% (active),8.91% (active),-42.3% (active),-50.6% (active),41.7%,-85.9% (active),-84.5% (active),10.8%,-11.6% (active)
CC1Cc2c(Cl)ncnc2N(C)c2ccc(Cl)cc21 (stereo not given),-27.7% (active),14.2%,2.41% (active),19.6%,11.2%,11.8%,8.59% (active),-34.9% (active),19.4%,8.07% (active),6.35% (active),-3.81% (active),8.59% (active),39.8%,7.91% (active),12%,30.5%,9.74% (active),23.4%,13.1%
O=C(O)c1cn(C2CC2)c2cc(N3CCN(Cc4cc(Cl)ccc4O)CC3)c(F)cc2c1=O,88%,65.1%,65.3%,40.7%,81%,44.3%,46.7%,94%,45.9%,74.1%,0.849% (active),41.8%,58.2%,89.4%,72.3%,71%,44.8%,81.2%,74.1%,72.7%
